Experimental data as given in PubChem BioAssay (NCI).
The panel holds about 79,000 compounds, 15% with a hit somewhere; the sample as a whole holds those more often. Unmarked numbers belong to inactive results. Calls of active or inactive are those of the source. No stated cut-off is given here; in the data, active means growth inhibition above about 70%; inactive means the rest.

Assays:
[1] = NCI Yeast Anticancer Drug Screen. Data for the rad50 strain (AID 155);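 further: 0% = growth of vehicle-only cultures of the same strain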; conditions: S. cerevisiae rad50 strain growth inhibition; at 50.0 µM; stronger effect = higher value
In short: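 A DNA repair-deficient yeast mutant serves as the test organism; compound-induced growth inhibition is calculated against vehicle-treated cells.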

[2] = NCI Yeast Anticancer Drug Screen. Data for the mec2-1 strain (AID 157); conditions: S. cerevisiae mec2-1 strain, at 50.0 µM, stronger effect = higher value
In short: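 Mutant yeast (mec2-1) grown with compound; growth inhibition relative to vehicle control reported.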

[3] = NCI Yeast Anticancer Drug Screen. Data for the sgs1 mgt1 strain (AID 161);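 further: 0% = growth of cultures given vehicle only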; conditions: S. cerevisiae sgs1 mgt1 strain, at 50.0 µM, stronger effect = higher value
In short: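 Compounds are added to genetically altered yeast, and growth is compared with cultures given vehicle alone to give percent inhibition.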

[4] = NCI Yeast Anticancer Drug Screen. Data for the cln2 rad14 strain (AID 165);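 further: 0% = growth equal to vehicle treated cultures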; conditions: S. cerevisiae cln2 rad14 strain, at 50.0 µM, stronger effect = higher value
In short: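 Readout is yeast growth inhibition versus vehicle-treated controls, using a strain with cln2 and rad14 alterations exposed to compound.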

[5] = NCI Yeast Anticancer Drug Screen. Data for the bub3 strain (AID 167); conditions: S. cerevisiae bub3 mutant strain, at 50.0 µM, stronger effect = higher value
In short: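 Inhibition values come from growth of compound-treated mutant yeast normalised to vehicle-treated controls.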

[6] = NCI Yeast Anticancer Drug Screen. Data for the mlh1 rad18 strain (AID 175); conditions: S. cerevisiae mlh1 rad18 strain growth inhibition; at 50.0 µM; stronger effect = higher value
In short: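 Genetically defined yeast (DNA repair-deficient) exposed to compounds; growth inhibition determined relative to vehicle.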

| Compound | growth inhibition [1] [%] | growth inhibition [2] [%] | growth inhibition [3] | growth inhibition [4] [%] | growth inhibition [5] [%] | growth inhibition [6] [%] |
| --- | --- | --- | --- | --- | --- | --- |
| O=C(O)c1c(F)c(F)c(-c2c(F)c(F)c(C(=O)O)c(C(=O)O)c2F)c(F)c1C(=O)O | 1.5 | 5.5 | -5% | 7.05 | 0.55 | -6.45 |
| OCCN(Cc1ccccc1)Cc1ncccc1O | 9.35 | -27.1 | -11.4% | 8.85 | -3.9 | 5.7 |
| COc1cc(Nc2cnc3cc(N)ccc3n2)cc(OC)c1OC | -16.8 | -33.8 | -31.2% | -16.2 | -9.65 | -45.5 |
| CC(C)(CO)N1CCN(C(=S)Nc2ccccc2)CC1 | 17.9 | -2.6 | -0.3% | -1.9 | -10.8 | 17.8 |
| O=S(=O)(Cl)C1c2ccccc2-c2ccccc21 | 22.4 | 20.1 | 12.5% | 15.7 | 23.2 | 23.4 |
| CCOC(=O)CCC[Si](CC)(CC)CC | 13.9 | 12.3 | 1.5% | -22.1 | -15 | 5.9 |
| O=C(CCCN1CC=C(n2c(=O)[nH]c3ccccc32)CC1)c1cccs1 | 50.6 | 29.2 | 32.4% | 19.9 | 33.1 | 42.8 |
| CCC(=O)SCC[N+](C)(C)C | 16.1 | -30.8 | 0.2% | 8.8 | 27.6 | 4.55 |
| O=C(CP(=O)(c1ccccc1)c1ccccc1)c1cccc(C(=O)CP(=O)(c2ccccc2)c2ccccc2)c1 | -6.35 | -10.1 | -7.05% | -15.7 | -21.1 | -2.4 |
| S=c1[nH]c2ccccc2n2cccc12 | 14.9 | -7.15 | 27.4% | 12.8 | -12.3 | 19.2 |
| CCC(=O)N1CCN(C(=O)CC)CC1 | 6.4 | -2.45 | -5.25% | -12.8 | 1.95 | -2.25 |
| CCOC1C(=O)C=COC1C(C)C (stereo not given) | -2.5 | -4.65 | -2.75% | 1.7 | -1.75 | -12.2 |
| COc1cc2nc3n(c(=O)c2cc1OC)CCCCC3 | 10.4 | 14.6 | 3.75% | -13.2 | 28 | -19.8 |
| CC(=O)c1c(O)ccc2c(C)cc(=O)oc12 | 37.5 | 18.8 | 7.4% | 3.1 | 26.9 | 15.8 |
| O=[N+]([O-])c1cccc2cnccc12 | -7.25 | 22.4 | 3.9% | -21.1 | 5.5 | 17.6 |
| COc1cc2c(cc1OC)C(=O)CC2 | -12.7 | -10.9 | -19.7% | -5.25 | -4.2 | 0.15 |
| Nc1ccc(S(=O)(=O)NO)cc1 | -12.1 | -3.95 | -2.55% | -27.1 | -2.2 | 11.3 |
| Nc1cccc(/C=C(/C(=O)O)c2ccc(Cl)cc2)c1 | 3.4 | -4.45 | -7.3% | -38.9 | -15.6 | 0.15 |
| COc1c(C(=O)O)ccc(C(=O)NCCCCCN(O)C(=O)CCC(=O)NCCCCCN(O)C(=O)CCC(=O)NCCCCCN(O)C(C)=O)c1OC | -7.25 | 4.25 | -5.35% | -24.9 | -0.6 | -28.4 |
| Cc1cc(=O)n(Cc2ccccc2)n1-c1ccccc1 | -11 | 12.8 | -0.4% | 9.4 | 1.2 | -17 |

| Compound | growth inhibition [1] [%] | growth inhibition [2] [%] | growth inhibition [3] | growth inhibition [4] [%] | growth inhibition [5] [%] | growth inhibition [6] [%] |
| --- | --- | --- | --- | --- | --- | --- |
| COc1ccc2ncc(COC(=O)NC3CCCCC3)c(COC(=O)NC3CCCCC3)c2c1 | 36.9 | -2.1 | 24.4% | -0.6 | -4.25 | 22.5 |
| N#CC(CCc1ccccc1[N+](=O)[O-])(CCc1ccccc1[N+](=O)[O-])C(N)=O | 19.3 | 5.55 | 24.4% | -18.4 | 16.6 | 39.1 |
| C=CCCc1cc(OC)ccc1C(=O)C(C)C | 4.3 | -17.8 | -20.1% | -20.8 | 0.2 | -12.6 |
| C/C(=N\NC(C)(C)C)c1sc(-c2nc(C)c(/C(C)=N/NC(C)(C)C)s2)nc1C | 46.5 | 3.9 | -7.5% | -20.6 | 22.1 | 21.8 |
| NS(=O)(=O)c1ccc(NC(=S)/N=C\c2c(O)[nH]c(=O)[nH]c2=O)cc1 | -13 | -16.3 | -18.3% | 15.7 | -12.6 | -11 |
| c1ccc(CNc2ccccc2)cc1 | 3.6 | -29.5 | -24.4% | 12.1 | -18.9 | -2.1 |
| CCCCCCCCCCCCCCCCSc1ccncc1NN=O | 36.2 | -2 | 17.1% | -10.5 | -3.8 | 2.3 |
| CN(C(=O)c1ccc(Cl)c(Cl)c1)C(c1ccco1)P(=O)(c1ccccc1)c1ccccc1 (stereo not given) | 54 | 46.2 | 78.4% (active) | 17.2 | 50.4 | 45.9 |
| CC(=O)Nc1ccc(S(=O)(=O)CO)cc1 | 19.4 | 16.9 | 19.6% | 6.55 | -0.3 | 16.8 |
| CC(C)CC(NC(c1ccccc1)P(=O)(O)O)C(=O)O (stereo not given) | -4.15 | -13.2 | -22.1% | -9 | -8.3 | -27.1 |
| N#CC1C(=O)NC(=O)C(C#N)C1C1C(=O)NC2CCCCC21 (stereo not given) | 41.2 | 5 | 17.2% | 23.2 | 11.1 | 32.8 |
| O=C(C#Cc1ccccc1)N1c2ccccc2CC1c1c[nH]c2ccccc12 (stereo not given) | -7.25 | -6.2 | 0.7% | 2.55 | -2.8 | -6.85 |
| CC1CCN(C(=O)c2cc(Nc3ccnc4cc(Cl)ccc34)ccc2O)CC1 | -2.05 | -3.4 | -6.65% | -4.35 | -3.9 | 7.6 |
| COCCCNC(=S)N/N=C/c1ccccc1O | -2.4 | -31.1 | 16.6% | 12.2 | 11.2 | 4 |
| CC(=O)C1=C(O)C2(O)C(=O)c3c(c(C)c4ccc(C)c(O)c4c3O)CC2C(N)C1=O (stereo not given) | 9.85 | 38.1 | 14.2% | 11.7 | 19 | 4 |
| CC(C)(C(=O)O)c1ccccc1C(=O)c1ccccc1 | -10.7 | 12.1 | 0.15% | 49.3 | -0.75 | 14.3 |
| Cc1ccc(S(=O)(=O)N2CC(O)C=Cc3ccccc32)cc1 (stereo not given) | 5.4 | -3.1 | -4.45% | 17.5 | 5.15 | 9.85 |
| CC1C2CC(C(C3C(=O)C4CC3C(C)(C)C4C)C2=O)C1(C)C (stereo not given) | -13.1 | -26.1 | -43.2% | -1 | -27.4 | -32.1 |
| Nc1cc(C(F)(F)F)cc(C(F)(F)F)c1 | -6.2 | 1.6 | -0.85% | 16.6 | -1.4 | -10.4 |
| COc1cc2c3c(c1)[nH]c(=S)n3C(=O)CS2 | -18.9 | -30.1 | -57.4% | -16.7 | -18.7 | -40.9 |
